Test results taken from PubChem BioAssay AID1159580 (chemical genetic matrix, 2015).
Values joined by “and” are separate entries in the source; they are usually repeats but may differ in a detail not shown here. Equal entries are not always repeated. Hit rate of the full screen: of about 5,500 compounds, about 2,000 (36%) were called active. About 18% were inconclusive and are not listed. Cut-off read from the data, not from the text of the source: active = normalized growth mostly below about 0.91 (no sharp cut-off); inconclusive = no clear call, values can overlap the other calls; inactive = mostly above about 0.92. Some of the results follow.

Test: chemical genetic growth profiling, strain panel (AID 1159580);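 note: tested at 20 µM; growth read once vehicle control cultures reached saturation at 30 °C; 1 = growth at the plate median or of vehicle wells; lower values mean less growth of the strain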
Details: S. cerevisiae deletion strains, growth OD

Measured: normalized growth

CC[C@@H]1[C@@H](O)N2C3C[C@H]1C1C(O)[C@]4(C[C@@H]12)c1ccccc1N(C)[C@@H]34 (some centres not stated)
inactive: locus YAL013W, strain DEP1, hits give low values 0.992 | locus YAL021C, strain ccr4, hits give low values 1.01 | locus YAL026C, strain drs2, hits give low values 1.04 | locus YAL030W, strain snc1, hits give low values 1.05 | locus YBL061C, strain skt5, hits give low values 1.04 | locus YBR009C, strain hhf1, hits give low values 1.02 | locus YBR021W, strain FUR4, hits give low values 0.989 | locus YBR023C, strain chs3, hits give low values 1.05 | locus YBR171W, strain sec66, hits give low values 1.07 | locus YBR229C, strain ROT2, hits give low values 0.991 | locus YBR231C, strain swc5, hits give low values 0.999 | locus YBR279W, strain paf1, hits give low values 1.04 | locus YCL011C, strain gbp2, hits give low values 1.02 | locus YCL016C, strain dcc1, hits give low values 1.02 | locus YCL029C, strain bik1, hits give low values 0.956 | locus YCL061C, strain MRC1, hits give low values 1.04 | locus YCL069W, strain vba3, hits give low values 1.04 | locus YCR088W, strain abp1, hits give low values 1.04 | locus YDL005C, strain med2, hits give low values 1.05 | locus YDL035C, strain GPR1, hits give low values 1.01 | locus YDL040C, strain nat1, hits give low values 1.03 | locus YDL074C, strain BRE1, hits give low values 0.972 | locus YDL101C, strain DUN1, hits give low values 0.984 | locus YDL134C, strain PPH21, hits give low values 0.986 | locus YDL185W, strain tfp1, hits give low values 0.963 | locus YDL192W, strain arf1, hits give low values 0.984 | locus YDR001C, strain nth1, hits give low values 1.02 | locus YDR069C, strain doa4, hits give low values 1.04 | locus YDR101C, strain arx1, hits give low values 0.981 | locus YDR137W, strain rgp1, hits give low values 1.04 | locus YDR150W, strain NUM1, hits give low values 1 | locus YDR159W, strain sac3, hits give low values 0.974 | locus YDR162C, strain NBP2, hits give low values 0.998 | locus YDR195W, strain ref2 1.03 | locus YDR297W, strain sur2, hits give low values 1.03 | locus YDR318W, strain mcm21, hits give low values 0.972 | locus YDR334W, strain swr1, hits give low values 1.03 | locus YDR335W, strain msn5, hits give low values 1.03 | locus YDR388W, hits give low values 0.978 | locus YDR392W, strain spt3, hits give low values 0.93 | locus YDR502C, strain sam2, hits give low values 1 | locus YEL003W, strain gim4, hits give low values 1.03 | locus YEL037C, strain rad23, hits give low values 1.02 | locus YEL061C, strain CIN8 (second series), hits give low values 1.04 | locus YEL061C, strain CIN8, hits give low values 0.995 | locus YER015W, strain faa2, hits give low values 1.02 | locus YER016W, strain bim1, hits give low values 1.01 | locus YER110C, hits give low values 0.977 | locus YER111C, strain swi4, hits give low values 1.06 | locus YER155C, strain BEM2 (second series), hits give low values 0.983 | locus YER155C, strain BEM2, hits give low values 0.991 | locus YER167W, strain BCK2, hits give low values 0.989 | locus YFR010W, strain ubp6, hits give low values 1.02 | locus YGL078C, strain dbp3, hits give low values 0.978 | locus YGL086W, strain mad1, hits give low values 0.992 | locus YGL167C, strain pmr1, hits give low values 1.03 | locus YGL173C, strain kem1, hits give low values 1.02 | locus YGL227W, strain vid30, hits give low values 1.05 | locus YGL240W, strain doc1, hits give low values 0.979 | locus YGL248W, strain PDE1, hits give low values 0.991 | locus YGL253W, strain hxk2, hits give low values 1.04 | locus YGR078C, strain PAC10, hits give low values 0.984 | locus YGR135W, strain pre9, hits give low values 0.96 | locus YGR229C, strain SMI1, hits give low values 1 | locus YGR252W, strain gcn5, hits give low values 1 | locus YHR013C, strain ard1, hits give low values 1.03 | locus YHR027C, strain rpn1, hits give low values 1.02 | locus YHR030C, strain SLT2, hits give low values 0.993 and 0.984 | locus YHR079C, strain IRE1 (second series), hits give low values 0.965 | locus YHR079C, strain IRE1, hits give low values 0.981 | locus YHR094C, strain hxt1, hits give low values 0.983 | locus YHR129C, strain ARP1, hits give low values 0.982 | locus YHR142W, strain chs7, hits give low values 1.1 | locus YHR200W, strain rpn10, hits give low values 0.981 | locus YIL066C, strain RNR3, hits give low values 0.993 | locus YIL073C, strain SPO22, hits give low values 0.997 | locus YIL125W, strain kgd1, hits give low values 0.981 | locus YIR030C, strain dcg1, hits give low values 0.984 | locus YJL092W, strain hpr5, hits give low values 1.04 | locus YJL095W, strain BCK1 (second series), hits give low values 1.01 | locus YJL095W, strain BCK1, hits give low values 0.966 and 1.01 | locus YJL115W, strain asf1, hits give low values 1.07 | locus YJL129C, strain trk1, hits give low values 1.06 | locus YJL134W, strain LCB3, hits give low values 0.993 | locus YJL154C, strain vps35, hits give low values 1.03 | locus YJL164C, strain tpk1, hits give low values 1.04 | locus YJL166W, strain qcr8, hits give low values 1.04 | locus YJL168C, strain set2, hits give low values 0.97 | locus YJL187C, strain SWE1 (second series), hits give low values 0.979 | locus YJL187C, strain SWE1, hits give low values 1.02 | locus YJR043C, strain POL32, hits give low values 0.973 | locus YJR066W, strain TOR1, hits give low values 0.926
